Reference: PubChem BioAssay

Assay: probe aLefty2 binding to arrayed compounds – biochemical, biotinylated probe, 635/667 nm fluorescence, primary screen (AID 1094);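 also: score merges spot fluorescence near 667 nm with spot signal-to-noise ratio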
Details: small-molecule microarray, higher = more signal

SMILES | composite z-score
O=c1cccc(CCc2ccccc2)o1 | -0.117
COc1ccc([Si](C)(C)[C@H]2[C@H](CCn3cc(CCO)nn3)O[C@@]3(C(=O)N(Cc4ccc(N5CCOC5=O)cc4)c4ccccc43)[C@@H]2C)cc1 | -0.103
C=CC[C@@H](OC(=O)Nc1ccc(OC)cc1)c1ccc(O)c2ccccc12 | -0.142
CC(c1ccccc1)C(O)C1C=CC2C(=O)NC(=O)C2N1Nc1ccccn1 (stereo unspecified) | 0.136
CC(C)CNC(=O)[C@@H]1c2ccccc2C(=O)N(Cc2cc(C(F)(F)F)cc(C(F)(F)F)c2)[C@H]1c1ccc(CO)cc1 | 0.104
C[C@]1(C(=O)NCc2ccccc2)c2ccccc2C(=O)N(Cc2cc(F)cc(C(F)(F)F)c2)[C@H]1c1ccc(CO)cc1 | -0.0508
O=C1O[C@H](c2ccccc2)[C@H](c2ccccc2)N2[C@H]1[C@@H](C(=O)Nc1nc3ccccc3s1)[C@]1(C(=O)Nc3ccccc31)[C@H]2c1ccc(O)cc1 | -0.23
CN(C)CCCNC(=O)[C@@]1(Cc2ccccc2I)c2ccccc2C(=O)N(Cc2ccccc2C(F)(F)F)[C@H]1c1ccc(CO)cc1 | -0.16
CCCCCN1CC=CC23O[C@@H]4C=CCOC(=O)[C@@H]4[C@H]2C(=O)N(CCCO)[C@@H]3C1=O (stereo partly specified) | -0.221
C=C(CCCC)/C(=C/C[C@H](OC(C)=O)c1ccc(CO)o1)c1cnc2ccccc2c1 | -0.0998
CC(C)NC(=O)[C@@]1(Cc2ccccc2I)c2ccccc2C(=O)N(Cc2ccccc2)[C@H]1c1ccc(CO)cc1 | -0.0354
O=C1C2C=CC(C(O)c3ccc(B(O)O)cc3)N(Nc3ccccc3)C2C(=O)N1c1ccccc1 (stereo unspecified) | 0.229
O=C1C[C@]2(c3ccc([N+](=O)[O-])cc3)C(=O)N(CC(F)(F)F)c3cc(CO)ccc3[C@H]2N1CC12CC3CC(CC(C3)C1)C2 | -0.145
N#Cc1ccc(NN2C(C(O)c3cccs3)C=CC3C(=O)N(c4ccccc4)C(=O)C32)cc1 (stereo unspecified) | -0.0768
COCCOC(=O)N1C(=O)[C@@]2(c3cc(C#CCNC(N)=O)ccc31)[C@H](C(=O)N1CCc3cc(OC)c(OC)cc3C1)[C@H]1C(=O)O[C@H](c3ccccc3)[C@H](c3ccccc3)N1[C@@H]2c1ccc(OCCO)cc1 | -0.0163
CC(=O)Nc1cc(Br)ccc1C(=O)O | -0.0006
C=CCOC(=O)[C@@H]1[C@H]2C(=O)O[C@H](c3ccccc3)[C@H](c3ccccc3)N2[C@H](c2ccc(OCCOC(=O)[C@@H]3C[C@@H]4C(=O)N[C@@H](Cc5ccccc5)C(=O)N4[C@@H]3c3cccc(OCCO)c3)cc2)[C@@]12C(=O)Nc1ccc(I)cc12 | -0.0286
[N-]=[N+]=NCc1ccccc1C[C@]1(C(=O)O)N=C(c2ccc(OCCCO)cc2)O[C@H]1c1ccccc1CN=[N+]=[N-] | 0.0987

SMILES | composite z-score
NCCCCCNC(=O)[C@H]1C[C@H]2C(=O)NCC(=O)N2[C@H]1c1cccc(OCCO)c1 | -0.0766
COc1cc2c(cc1OC)CN(C(=O)[C@@H]1[C@H]3C(=O)O[C@H](c4ccccc4)[C@H](c4ccccc4)N3[C@H](c3ccccc3OCCO)[C@@]13C(=O)Nc1ccc(C#CCNC(N)=O)cc13)CC2 | 0.257
C=C(COC)C(=O)CC[C@H](OC(C)=O)c1cccc(OCCO)c1 | -0.158
CCOC(=O)C[C@H]1[C@H](OC(=O)Cc2ccc3c(c2)OCO3)[C@@H](NC(=O)C2CCCCC2)c2cc(OCCCO)ccc2N1C(=O)Cc1ccc(OC)cc1 | -0.0313
COCCOC(=O)N1C(=O)[C@@]2(c3cc(C#CCNC(N)=O)ccc31)[C@H](c1ccc(OCCO)cc1)N1[C@H](c3ccccc3)[C@H](c3ccccc3)OC(=O)[C@H]1[C@@H]2C(=O)N1CCc2cc(OC)c(OC)cc2C1 | -0.0555
COCCOC(=O)N1C(=O)[C@@]2(c3cc(C#CC4(O)CCCCCC4)ccc31)[C@H](C(=O)N1CCCCCCC1)[C@H]1C(=O)O[C@H](c3ccccc3)[C@H](c3ccccc3)N1[C@@H]2c1ccccc1OCCO | 0.911
C=C(COC)/C(=C/C[C@H](OC(=O)c1ccncc1)c1cccc(OCCO)c1)c1cc(C(=O)OC)ccc1OC | -0.128
COc1c(C)cc(-c2cc3c(c(-c4ccc(Oc5ccccc5)cc4)n2)[Si](C(C)C)(C(C)C)OC3)cc1C | -0.0528
CCOC(=O)C1=CCC(c2ccc(C#N)cc2)N(S(=O)(=O)c2ccc(C)cc2)C1 (stereo unspecified) | 0.276
CCOC(=O)C1=C[C@@H](C(C)C)N(S(=O)(=O)c2ccc(C)cc2)[C@H]1c1ccc(C(C)C)cc1 | 0.112
CCOC(=O)C1=CCC(C(C)(C)C)N(S(=O)(=O)c2ccc(C)cc2)C1 (stereo unspecified) | 0.0277
CCCCC=C[C@@H](NC(=O)c1ccco1)c1ccccc1 | -0.0251
CC(C)(C)N1CC=CC23O[C@@H]4C=CCOC(=O)[C@@H]4[C@H]2C(=O)N(CCCCCO)[C@@H]3C1=O (stereo partly specified) | -0.215
O=C1C=CC(=O)[C@@H]2CC(COc3ccccc3)=C3[C@@H](CCc4ccccc4)OB(O)C[C@@H]3[C@H]12 | -0.289
Cc1ccccc1C(O)C1C=CC2C(=O)N(C)C(=O)C2N1N1CCCCC1 (stereo unspecified) | 0.331
CCOC(=O)C[C@H]1[C@H](OC(=O)c2ccc(C(=O)c3ccccc3)cc2)[C@@H](NC(=O)C2CCCCC2)c2cc(OCCCO)ccc2N1C(=O)c1ccccc1 | -0.02
Cc1ccc(S[C@]2(C(=O)NCC(C)C)CC(=O)N(Cc3ccccc3Cl)[C@@H]2c2ccc(CO)cc2)cc1 | -0.0216
COc1cccc(C(=O)O[C@H]2CC[C@]3(C)C4=C(CCC3C2(C)C)[C@]2(C)CC[C@H]([C@H](C)CCCC(C)C)[C@@]2(C)CC4)c1 (stereo partly specified) | -0.082
